The campaign covered roughly 2,100 compounds. About 760 (36%) were called active.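 The calls were made as follows: active = thallium-flux fluorescence traces judged by eye to show enhanced or reduced glutamate response, manual score 1 or -1, so both directions (some results past the limit were not filed as active); inactive = the rest, including fluorescent or raised-baseline compounds.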 The list is a sample of the results.
Test: non-GIRK thallium flux modulation in mGlu8 cells, confirmation, counter-screen for GIRK activator project, cell-based, HEK-293 rmGlu8, no GIRK (AID 623868);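 also: extra codes mark interference with 3 for fluorescent and 4 for baseline rise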
Conditions: thallium flux fluorescence, at 10 µM, actives lie on both sides, codes: 1 enhancer, -1 blocker, 0 none, thallium stimulus containing EC20 glutamate

| Structure (SMILES) | manual score |
| --- | --- |
| CCOc1ccccc1Cn1c(=O)oc2ccc(C)cc21 | 0 (inactive) |
| CN(c1ccc(OCC(=O)OCC(=O)Nc2ccccc2F)cc1)S(=O)(=O)c1cccs1 | 0 (inactive) |
| CN(C(=S)NC(=O)CCCOc1ccc(Cl)cc1Cl)c1ccccc1 | 1 (active) |
| Cc1cccc(C(=O)NC(=S)NNC(=O)c2ccc(Cl)cc2)c1 | 1 (active) |
| CCN(CC)C(=S)SCC(=O)Nc1nc(=O)c2ccccc2s1 | 1 (active) |
| CCN(CC)CCN(CC)Cc1ccccc1Br | 0 (inactive) |
| CC(=O)c1cccc(NC(=O)CCOc2ccccc2)c1 | 0 (inactive) |
| O=C(C1CCCN1S(=O)(=O)c1cccc2cccnc12)N1CCc2ccccc21 (centres undefined) | 0 (inactive) |
| N#Cc1nc(COc2ccccc2)oc1N1CCN(c2cccc(Cl)c2)CC1 | 0 (inactive) |
| CCOC(=O)C1CCCN(c2ncnc3c2oc2ccccc23)C1 (centres undefined) | 0 (inactive) |
| CC(C)C(=O)NC(=S)N(Cc1ccccc1)Cc1ccccc1 | 1 (active) |
| CCOC(=O)c1c(C)[nH]c(=S)c(C#N)c1-c1ccc(Cl)cc1 | 0.5 (inactive) |
| O=C(O)c1cccc(Nc2nc(N3CCOCC3)nc(N3CCOCC3)n2)c1 | -1 (active) |
| CC(C)C(C)(C#N)NC(=O)CSc1ncnc2sc(-c3ccccc3)cc12 (centres undefined) | 0 (inactive) |
| Fc1cccc(C2NN=C(c3ccccc3)S2)c1 (centres undefined) | 1 (active) |
| COc1cccc2sc(Nc3nc(-c4ccccn4)cs3)nc12 | 1 (active) |
| CC(Sc1nnnn1C)C(=O)Nc1ccc(Oc2ccccc2)cc1 (centres undefined) | 0.5 (inactive) |
| COc1cc(NC(=O)CSCc2cnn(-c3ccccc3)c2-n2cccc2)cc(OC)c1 | 0 (inactive) |
| Cc1ccc(C2CC2c2n[nH]c(=S)n2-c2ccc(Cl)cc2)cc1 (centres undefined) | 0 (inactive) |
| CCCCN(CCCC)C(=S)N/N=C/c1c(C)[nH]n(-c2ccccc2)c1=O | 1 (active) |
| C/C(=N/NC(=O)c1ccncc1)c1cc2ccc(O)cc2oc1=O | 0 (inactive) |
| CCN(CC)C(=O)CSc1ncnc2sc(-c3ccccc3)cc12 | 0.5 (inactive) |
| Nc1nc2n(n1)C(c1cccs1)CC(c1ccc(F)cc1)N2 (centres undefined) | 0 (inactive) |

| Structure (SMILES) | manual score |
| --- | --- |
| CC1(C)Cc2c(ccc3ccccc23)-c2nnc(-c3cccnc3)n21 | 0 (inactive) |
| CC(/C=N/n1c(-c2ccc(Cl)cc2)n[nH]c1=S)=C\c1ccco1 | 1 (active) |
| O=C(CSc1nnc(-c2c[nH]c3ccccc23)n1-c1ccc(F)cc1)NCc1ccco1 | -1 (active) |
| COc1ccc2cc(Br)ccc2c1CC(=O)NC1CC(C)(C)NC(C)(C)C1 | 0 (inactive) |
| COc1ccc(C(=S)Nc2ccc(N(C)C)cc2)cc1 | 0 (inactive) |
| O=C(CN1CCN(Cc2ccccc2)CC1)Nc1cccc(C(F)(F)F)c1 | 0 (inactive) |
| CCN(CC)CC(O)COc1ccccc1C(=O)CCc1ccccc1 (centres undefined) | 0 (inactive) |
| COc1ccc(/C=N/NC(=O)c2nc(-c3ccccc3)cc(-c3ccccc3)n2)cc1 | 0 (inactive) |
| CC1CC(C)CN(C(=S)Nc2ccc(SC(F)F)cc2)C1 (centres undefined) | 0 (inactive) |
| O=C(CSc1nc(-c2ccc(F)cc2)cs1)N1CCOCC1 | 0 (inactive) |
| Fc1cccc2sc(Nc3nnc(-c4ccccc4)o3)nc12 | 1 (active) |
| COc1cc(-c2nnc(CSc3nc4ccccc4s3)o2)cc(OC)c1OC | 0 (inactive) |
| CCOC(=O)N/N=C/c1c(C)nn(-c2ccccc2Cl)c1Cl | 0 (inactive) |
| O=C(/C=C/c1cccs1)NC(=S)NNC(=O)Cc1cccs1 | 1 (active) |
| CCCCOC(=S)NC(=O)c1sc2ccccc2c1Cl | 1 (active) |
| O=C(c1ccc(Br)o1)N1CCN(c2ccc3nnc(-c4ccc(F)cc4)n3n2)CC1 | -1 (active) |
| CCOC(=O)C1CCN(C(=O)CN(c2ccc(Cl)c(C(F)(F)F)c2)S(C)(=O)=O)CC1 | -1 (active) |
| CCCCN(CCCC)C(=S)NC(=O)c1ccccc1Cl | 1 (active) |
| O=C(Nc1cccc(Cl)c1)Nc1nccs1 | 0 (inactive) |
| Cc1ccc(CNC(=O)Cc2csc(Nc3nc(=S)[nH]c4ccccc34)n2)cc1 | 1 (active) |
| Cc1ccc(NC(=O)CSC(N)=O)cc1Cl | 0 (inactive) |
| COc1cccc(N(CC(=O)Nc2cccc(C(C)=O)c2)S(C)(=O)=O)c1 | 0 (inactive) |
| Fc1cccc(/C=N/NC(=S)Nc2ccccc2Cl)c1 | 1 (active) |

| Structure (SMILES) | manual score |
| --- | --- |
| CCN(C#N)c1nc(NC(C)C)nc(NC(C)C)n1 | 0 (inactive) |
| CCCCN(CCCC)c1ccc(C(=O)c2ccccc2C(=O)O)c(O)c1 | -0.5 (inactive) |
| Cc1ccc(NC(=O)C(c2ccccc2)C2CCCC2)cc1 (centres undefined) | 0 (inactive) |
| CS(=O)(=O)Nc1ccc(C2=NN(C(=O)C3CCCCC3)C(c3cccs3)C2)cc1 (centres undefined) | -1 (active) |
| COc1cc(/C=C2/SC(=S)NC2=O)ccc1OS(=O)(=O)c1ccc(C)cc1 | 1 (active) |
| Cc1csc(NC(=O)C(Cc2ccccc2)n2cccc2)n1 (centres undefined) | 0 (inactive) |
| CC1(C)CC2CC(C)(CN2c2ncnc3ccccc23)C1 (centres undefined) | 0 (inactive) |
| CCCCCCCC1CC(CSc2ncn[nH]2)OC1=O (centres undefined) | 0 (inactive) |
| CC(C)(C)C1CCc2c(C(=O)N/N=C/c3cccs3)csc2C1 (centres undefined) | 0 (inactive) |
| COc1ccc(/C=C2\SC(=O)NC2=S)cc1OC | 1 (active) |
| Cc1ccc(C)c(NC(=S)NNC(=O)c2csc(C(C)C)c2)c1 | 1 (active) |
| CCCCn1c(SCC(=O)/C(C#N)=C(\C)N)nc2ccccc2c1=O | 1 (active) |
| FC(F)(F)c1cccc(N2CCN(C(=S)NC3CCCCC3)CC2)c1 | 0 (inactive) |
| COc1ccc(Nc2nc(C)cc(C)c2C#N)cc1OC | 0 (inactive) |
| Cc1cccc(NC(=S)NNC(=O)c2csc(C(C)C)c2)c1 | 1 (active) |
| O=C(NC(=S)N1CCN(c2ccc(F)cc2)CC1)C12CC3CC(CC(C3)C1)C2 | 1 (active) |
| Fc1ccc(NC(=S)N/N=C/c2cccc(Br)c2)c(F)c1 | 1 (active) |
| O=C(Nc1ccccc1C(=O)O)c1ccc(NC(=O)c2ccc(Br)o2)cc1 | -1 (active) |
| N#C/C(=C\c1ccc(N2CCOCC2)o1)c1nc2ccccc2[nH]1 | 3 (inactive) |
| Cc1ccc(C2CC2C(=O)NNC(=S)Nc2cccc(C)c2)cc1 (centres undefined) | 1 (active) |
| Cc1ccccc1NC(=S)NC(=O)CCc1ccccc1 | 1 (active) |
| Clc1ccccc1-c1nnc2sc(CCc3ccccc3)nn12 | 0 (inactive) |
| CC(C)(C)c1ccc(CN2C3=NCCCN3c3ccccc32)cc1 | 0 (inactive) |

— PubChem BioAssay AID623868 (Vanderbilt High Throughput Screening Facility, 2012)
